Test results from PubChem BioAssay (NCI).
Compounds without any hit were thinned out: in the full panel of roughly 83,000, 20% have a hit.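 For each line, cells grew in 96-well plates with the test compound present at a single concentration for 48 hours.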 Calls of active or inactive are those of the source.

What follows are compounds tested on COLO 205 colon (assay: NCI-60 one-dose screen, 48 h (100 = growth as untreated, 0 = no growth, -100 = all killed)). Conditions: 10 µM unless noted.
Experimental: Cells are grown in 96 well plates and exposed to the test compound for 48 hours. Compounds are tested at a single concentration, which is 10^-5 M for most compounds. The reported endpoint is percent growth (GI% or GIPRCNT), where numbers from 0 - 100% represent growth inhibition, and numbers from -100% - 0 represent cell death. For example, a value of 40 represents 60% growth inhibition. A value of 0 means no net growth occurred over the course of the experiment. A value of -40 indicates 40% of cells at the beginning of the experiment died by the end of the experiment. A value of -100 means all cells are dead at the end of the experiment.
NCI-60 Human Tumor Cell Lines Screen was performed using the standard one-dose NCI protocol, which is described in more detail at https://dtp.cancer.gov/discovery_development/nci-60/default.htm.
Compounds with GIPRCNT values below 10 were considered active. Activity score was based on GIPRCNT using the following formula: […]
Score is 0 for GIPRCNT values of 100 or above, 50 for GIPRCNT values of 0, and 100 for GIPRCNT values of -100.

Row | SMILES | growth
1 | COc1cccc(CCC(=O)c2cc3c(N)c(C(=O)Nc4cccc(Cl)c4C)sc3nc2C)c1 | 7.16% (active)
2 | CN(C)C(=O)OCc1nc2c(N3CCOCC3)nc(-c3ccccc3)nc2n1C | -70.5% (active)
3 | CCC(C)C(N)C(=O)NNc1n[nH]c(=S)n1N (stereo not given) | 116% (inactive)
4 | Clc1ccc2c(c1)c(-c1ccccc1)nc1nncn12 | 115% (inactive)
5 | Cc1ccccc1CNc1ccc(N2CCOCC2)cc1 | 108% (inactive)
6 | Fc1ccc(-n2cc(COc3ncnc4sc5c(c34)CCCC5)nn2)cc1Cl | 109% (inactive)
7 | CCCCCCc1nc2nc(Cl)c(Cl)nc2[nH]1 | 102% (inactive)
8 | Clc1ccc(C2CC(c3cccc(Nc4ccncc4)c3)=NN2c2ccccc2)cc1 (stereo not given) | -63.6% (active)
9 | COc1ccccc1Nc1cc(O)c2c(=O)cc(-c3ccccc3)oc2c1 | 76.8% (inactive)
10 | C=C1C(=O)O[C@H]2[C@H]1CC/C(COC(=O)CCCCCC(=O)OC/C1=C/CC[C@@]3(C)O[C@H]3[C@H]3OC(=O)C(=C)[C@@H]3CC1)=C\CC[C@@]1(C)O[C@@H]21 | -38.4% (active)
11 | O=C1Nc2c(ccc(Cl)c2Cl)/C1=C/c1ccc([N+](=O)[O-])cc1 | 114% (inactive)
12 | C=C1C(=O)O[C@H]2[C@H]1CC/C(COC(=O)/C=C/c1c[nH]c3ccccc13)=C\CC[C@@]1(C)O[C@@H]21 | -68.8% (active)
13 | Fc1ccc2nc3c(cc2c1)CSc1nnc(-c2ccc[nH]c2=S)n1N3 | 115% (inactive)
14 | C#Cc1cccc(NC(=O)Nc2ccc(NC(=O)CCl)cc2)c1 | -58.2% [8.25 µM] (active)
15 | NC(=O)c1cccc(-c2ccccc2N2CCCCC2)c1 | 121% (inactive)
16 | CCCCCCCCOC(=O)c1ccc(O)c(OC)c1 | 114% (inactive)
17 | Nc1nc(N)nc(NCc2ccccc2)n1 | 119% (inactive)
18 | CCC1(CC)NC(=O)c2c(c3ccc(Cl)c(Cl)c3n2C)C1C#N (stereo not given) | 80.1% (inactive)
19 | CN(C)C(C(N)=O)c1ccc(Cl)cc1 (stereo not given) | 110% (inactive)
20 | O=C(CNCCO)Nc1ccc2ncnc(Nc3ccc(OCc4cccc(F)c4)c(Cl)c3)c2c1 | 96% (inactive)

Row | SMILES | growth
21 | Cc1ccc(C(c2c(O)c3cc(Br)ccc3[nH]c2=O)c2c(O)c3cc(Br)ccc3[nH]c2=O)cc1 | 111% (inactive)
22 | O=C1Nc2c(ccc(Cl)c2Cl)/C1=C/c1ccccn1 | 108% (inactive)
23 | CCCCCCCCN1C(=O)/C(=c2\sc3n(c2=O)C2C(NN=3)N(CC)C(=O)N2CC)c2ccccc21 (stereo not given) | 104% (inactive)
24 | CCOC(=O)C1=C(C)NC(C)=C(C(=O)OCC)C1c1cc(Br)c(O)c(OC)c1 | 104% (inactive)
25 | Cc1ccc(C2C3CC4CCCCC4N3[C@@]3(C(=O)Nc4cc(Cl)ccc43)C2C(=O)c2nc3ccccc3[nH]2)cc1 (stereo not given in full) | 30.6% (inactive)
26 | O=C1OC(=O)C2C1CC=CC2c1ccccc1 (stereo not given) | 93.7% (inactive)
27 | CC(N)C(=O)NNc1n[nH]c(=S)n1N (stereo not given) | 111% (inactive)
28 | CC1(C)NCCC[C@]2(C)[C@H]3CC=C4[C@@H]5C[C@@](C)(CO)CC[C@]5(C)CC[C@@]4(C)[C@]3(C)CC[C@@H]12 | -4.98% (active)
29 | O=C(Cc1ccc(/C=C/C(=O)c2ncc[nH]2)cc1)Nc1ccc(C(F)(F)F)cc1 | 36.3% (inactive)
30 | COc1ccc2c(c1)OC13Oc4cc(OC)ccc4C=C1CCCC3=C2 | -9.95% (active)
31 | COc1ccc2c(c1)c(CC(=O)NCCOCCOCC(=O)Nc1ccc(OC)c(C(N)=O)c1O)c(C)n2C(=O)c1ccc(Cl)cc1 | 109% (inactive)
32 | COc1cc(-c2cc(=O)oc3cc(O)ccc23)c(OC)c2c1OCO2 | 102% (inactive)
33 | Cc1c2c(cc[n+]1Cc1ccccc1)c1ccc(OCc3ccccc3)cc1n2Cc1ccccc1 | -82.3% (active)
34 | CCCCCCC/C=C/[C@H]1O[C@]2(O)C(=O)C=C3C[C@@H](O[C@@H]4O[C@H](CO)[C@@H](O)C(O)[C@@H]4O)C[C@@H]3[C@H]2C=C1C (stereo not given in full) | 11.8% (inactive)
35 | COc1cc(CCNc2nc3cc(N)cc(N)c3nc2-c2ccccc2)cc(OC)c1 | -60.8% (active)
36 | Cc1nc2sc(C(=O)Nc3ccccc3)c(N)c2cc1C(=O)c1ccc(C(F)(F)F)cc1 | 104% (inactive)
37 | CCOC(=O)N1CCN(CCCCl)CC1 | 113% (inactive)
38 | COc1cc2nc(-c3ccc(-c4nn[nH]n4)cc3)[nH]c(=O)c2cc1OC | 117% (inactive)
39 | COc1ccc(C2CC(c3cccc(Nc4ccncc4)c3)=NN2c2ccccc2)cc1 (stereo not given) | -55% (active)
40 | COc1ccc(-c2nc(N/N=C/c3ccco3)nc(N3CCOCC3)c2C#N)cc1 | 85.7% (inactive)
